The campaign covered roughly 69,000 compounds. About 8,600 (12%) showed an effect of 50% or more. What follows is part of a selection rich in strong results, with near analogues and random picks from the rest.
system: Plasmodium berghei; assay: Screen against P. berghei liver stage (PbLuc), transformed with Luciferase, at 10uM; assay type: functional, HepG2; details: tested at 10 uM

| Structure (SMILES) | INHIBITION |
| --- | --- |
| CCc1ccc(-c2noc(Cn3nc(C(N)=O)ccc3=O)n2)cc1 | -16.3% |
| CCN(CC)C(=O)CN(C)CCn1nc2ccccn2c1=O | -79.8% |
| CCOC1COC2(CCN(Cc3ccco3)CC2)C1 (stereo not given) | -2.35% |
| N#Cc1ccccc1Cn1cncn1 | 25.3% |
| c1cncc(-c2nnc([C@H]3CCN(CC4CC4)C3)o2)c1 | 67.8% |
| COc1ccc(-c2nnsc2C(=O)N2CCN(C(C)=O)CC2)cc1 | 2.49% |
| Cc1nc(CNC(=O)NC2CCN(c3ncccc3Cl)C2)no1 (stereo not given) | 25.4% |
| O=C(NC[C@H]1OC[C@@H](NC2COC2)[C@@H]1O)Nc1ccccc1 | 12.4% |
| CN(C)c1cccc(CNCc2ccc(N3CCOCC3)cc2)c1 | 34.1% |
| CC(C)n1ccc(C(=O)N2CCCC(n3cncn3)C2)n1 (stereo not given) | 31.9% |
| O=C(Nc1ccccc1C(=O)NCCN1CCOCC1)c1ccco1 | 38.7% |
| N#Cc1ccc(OC2CCN(C(=O)COCC3CCCO3)CC2)cc1 (stereo not given) | -13.9% |
| COc1cc(-c2cnnc(NCCSC)n2)cc(OC)c1OC | 52.2% |
| Cc1ncccc1C(=O)NC1(c2cccc(F)c2)CCOCC1 | 76.2% |
| CN(C)c1nc(N)nc(CN2CCCC2c2cccs2)n1 (stereo not given) | 70% |
| O=C(C1CCCC1)N1CCC(c2n[nH]c3nccnc23)CC1 | 51.5% |
| CC(c1ccc(S(N)(=O)=O)cc1)N(C)C(=O)c1ccccc1I (stereo not given) | -43.5% |
| CCn1ccnc1CN1CCN(Cc2ccc(C#N)cc2)CC1 | 48.1% |
| Cc1nc2[nH]cnc(Nc3ccn(C)n3)c-2n1 | 25.9% |
| O=C(c1cccs1)N1CCc2c(nc(N3CCCCC3)[nH]c2=O)C1 | 37.6% |
| CC(=O)N1CCCC(c2ccc(C(N)=O)cn2)C1 (stereo not given) | 40% |
| CCOC(=O)CNC(=O)NCc1cc(C)n(-c2ccc(OC)cc2)c1C | 21.7% |
| Cc1nc(CNCc2ccc(N3CCN(C)CC3)nc2)cs1 | 29.1% |
| O=C(Nc1cccnc1)[C@H]1C[C@@H]2CCN(c3nncs3)C[C@H]2O1 | -13.2% |
| CC(C)COC(=O)N1CC(=O)N(Cc2ccco2)CC(O)C1 (stereo not given) | 47.2% |
| CN(Cc1ccco1)C(=O)NC1CCCN(c2ncccn2)C1 (stereo not given) | 4.865% |
| Cc1nc(-c2ccc(F)cc2)nc2c1CCN(C(=O)CN(C)C)CC2 | 37.9% |
| Cc1cc(C(=O)NCc2c(C)nn(C)c2C)nc(N2CCCC2)n1 | -31.4% |

| Structure (SMILES) | INHIBITION |
| --- | --- |
| CC(c1ccco1)N(C(=O)Cn1nc2n(c1=O)CCCCC2)C1CC1 (stereo not given) | 5.94% |
| CCO[C@H]1CN(C(=O)c2ccc3c(c2)OCO3)[C@@H]2COC[C@H]12 | 57.9% |
| O=S1(=O)COCCN1Cc1ccc(Cl)c(Cl)c1 | -12.5% |
| Cc1cc(CN(C)Cc2ccccc2N2CCCCC2)n[nH]1 | 20.2% |
| COCc1ncc(CN2CC(Oc3c(C)cccc3C)C2)cn1 | 31.2% |
| CC(C)c1nc(CN2CCN(C(C)c3nc(C4CC4)no3)CC2)no1 (stereo not given) | 13.5% |
| Fc1ccc(CNCCn2cccn2)c(Cl)c1 | 64.1% |
| Cc1cc(C)n(Cc2cccc(C(=O)NCCSCC(C)(C)O)c2)n1 | 0.426% |
| CN(C)Cc1cc(=O)n2c(n1)CN(Cc1ccco1)CCC2 | 26.5% |
| Cc1ccc(CN2CCc3[nH]nc(C(=O)N(C)C)c3C2)s1 | 8.74% |
| CCCOC(=O)c1ccc(-c2ccc(/C=C3\C(=O)NC(=N)N3C)o2)cc1 | -18% |
| CN(C)c1cccc(C(=O)N2CCCc3cc(OC(F)(F)F)ccc32)c1 | 43.4% |
| CCC(=O)c1ccc(OCC(=O)NCC2CC(CC)=NO2)cc1 (stereo not given) | 52.6% |
| CCn1cnnc1C1CCN(C(=O)c2ccc3c(c2)nnn3C)CC1 | 11.9% |
| COc1cccc(CC(=O)N2CCc3ncnc(NCCO)c3CC2)c1 | 64% |
| Cn1ccnc1C(=O)N[C@@H]1CN(Cc2ccoc2)[C@@H]2CCCO[C@@H]21 | 29.4% |
| CC(C)CN1CCc2c(CN(C)Cc3ccco3)cncc2C1 | -15.2% |
| COc1cccc(CNC(=O)c2ccccc2-n2cc(CN)cn2)c1 | 5.11% |
| Cc1cc(=O)n2ncnc2n1CC(O)c1ccccc1 (stereo not given) | 62.9% |
| CN1CCCN(C(=O)c2csc3nc(-c4ccc(Cl)cc4)cn23)CC1 | 43.6% |
| Cc1ncsc1CN1CCOC(C)(C(=O)N(C)C)C1 (stereo not given) | 21.1% |
| CCS(=O)(=O)N1Cc2cncn2CC(C(=O)NCC2CC2)C1 (stereo not given) | 24% |
| O=C(NCCn1cccn1)c1nnc2ccccc2n1 | 68.5% |
| CC(C)c1cc(N(C)Cc2noc(C3CCCC3)n2)n2nccc2n1 | 46.4% |
| O=C(NC1CC1)c1cc(NC(=O)N2CCSCC2)ccc1Cl | 57.6% |
| C[C@@H]1CN(CCOc2ccc(F)cc2)CC[C@@]1(O)C1CCOCC1 | 28.8% |
| O=C(COc1ccc(C(F)(F)F)cc1)N1CCOCC1c1ncon1 (stereo not given) | 11.9% |

Source: ChEMBL document CHEMBL4513216, “Probing the Open Global Health Chemical Diversity Library for Multistage-Active Starting Points for Next-Generation Antimalarials” (ACS Infect Dis, 2020)
